Sampled rows, rich in hits. Any-hit rate of the full collection: about 2.8%.
PP5 inh: PP5 (human) phosphatase inhibition | P53041 | purified PP5c, OMFP substrate fluorescence | inhibition, % at 6.7 µM | hit rate 0.18% among 320,000;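 active means inhibition above the campaign's mean inhibition across all tested compounds plus 3 SD, cut at about 9.5% in these data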;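 further: 0% = DMSO only and 100% = 100 µM cantharidin control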
Target sequence (P53041 whole entry, looked up): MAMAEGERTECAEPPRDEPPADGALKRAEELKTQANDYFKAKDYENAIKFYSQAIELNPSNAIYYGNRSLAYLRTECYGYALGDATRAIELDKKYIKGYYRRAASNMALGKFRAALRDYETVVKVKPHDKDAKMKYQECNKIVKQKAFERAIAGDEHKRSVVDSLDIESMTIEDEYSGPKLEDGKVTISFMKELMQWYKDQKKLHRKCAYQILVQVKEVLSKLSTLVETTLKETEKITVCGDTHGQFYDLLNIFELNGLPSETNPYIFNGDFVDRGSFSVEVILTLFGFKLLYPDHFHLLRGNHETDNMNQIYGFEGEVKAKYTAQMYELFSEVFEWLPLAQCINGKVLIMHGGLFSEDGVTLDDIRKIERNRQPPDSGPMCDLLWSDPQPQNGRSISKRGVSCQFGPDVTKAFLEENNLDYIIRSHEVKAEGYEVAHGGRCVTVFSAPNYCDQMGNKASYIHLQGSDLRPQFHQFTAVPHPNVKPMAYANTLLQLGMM
PG9 Ab binder: PG9 antibody binding by small molecule. hit rate 0.43% among 360,000. inhibition, % at 6.7 µM. TR-FRET gp120-PG9 antibody binding; in the data active means inhibition above about 8.5%
NR1D1 modulator: modulates human Rev-erb alpha binding to DNA; Rev-erbα–FITC-DNA binding, fluorescence polarization, 90 min; P20393; activity, % at 10 µM; AID 1259318; hit rate 0.79% among 370,000;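 active means activity above about 14%, limit read from the data; passing the limit was not always enough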;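 further: 0% = DMSO wells with 35 nM protein and 100% = DMSO wells with 750 nM protein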
GASC-1 inh: inhibitors of human GASC-1 (JMJD2C) demethylase. Q9H3R0. GST-JMJD2C(1-420) H3K9me3 demethylation, DELFIA europium. hit rate 0.069% among 330,000. inhibition, % at 2.35 µM;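 active means more than half of a compound's replicate wells show inhibition beyond 50%, single wells judged on their own value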;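 further: signal counts dimethyl H3K9 product captured on neutravidin plate; 0% = median of DMSO wells and 100% = 0.3 times that DMSO median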
PP1 inh: PP1-alpha (human) inhibition in PP5 counter-screen. purified PP1alpha, OMFP fluorescence. P62136. inhibition, % at 6.7 µM. hit rate 0.9% among 320,000. AID 2235;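 active means inhibition above the mean inhibition of all tested compounds plus 3 SD, computed separately for each screening campaign, cut at about 15% in these data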
proKLK7 act: activates the human kallikrein-7 zymogen. purified proKLK7, EDANS-DABCYL substrate fluorescence; 100% is mature enzyme control, 0% vehicle. hit rate 0.9% among 370,000. AID 652039. activation, % at 7 µM. P49862;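 active means activation above the mean of all tested compounds plus 3 SD, computed per campaign excluding outliers beyond control limits, cut at about 13% in these data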
proKLK7 act conf: proKLK7 activation, confirmation. shares compounds with proKLK7 act. purified proKLK7, EDANS-DABCYL substrate fluorescence; scaled: vehicle 0, mature enzyme 100. activation, % at 7 µM. hit rate 68% among 3,200. AID 686949;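 active means activation, as change over the incubation, above the mean of all tested compounds plus 3 SD, cut at about 13% in these data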
EDANS-DABCYL int: fluorescence interference counter-screen for KLK7 activators; shares compounds with proKLK7 act; EDANS-DABCYL substrate fluorescence interference, no enzyme, 4 h; solvent 0%, active enzyme control 100%; activation, % at 7 µM; hit rate 80% among 3,200; AID 686952;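 active means activation above the all-compound mean plus 3 SD, ignoring values outside control-based bounds, cut at about 4.8% in these data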;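 further: value is the 4 h activation minus the activation read at time zero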
EDANS interf: counter-screen for kallikrein-7 activators: EDANS-DABCYL interference, dose response; shares compounds with proKLK7 act; EDANS-DABCYL peptide fluorescence interference, no enzyme; EC50, µM; hit rate 20% among 250; AID 720493;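 active means compounds that raise the fluorescence signal in this interference counterscreen, with EC50 at or below 10 µM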;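 further: intact quenched peptide substrate alone read at 355 nm excitation and 520 nm emission; signal is fluorescence gain from T0 to T4 after four hours at room temperature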
* hit, by the source's call; i = inactive; ? = inconclusive; / = no result given.

SMILES	PP5 inh	PG9 Ab binder	NR1D1 modulator	GASC-1 inh	PP1 inh	proKLK7 act	proKLK7 act conf	EDANS-DABCYL int	others
C=Cc1ccc(C(=O)N2CCC(n3nnc4ncccc43)CC2)cc1	/	/	0	/	/	0	/	/
CSCCC(NS(=O)(=O)c1ccccc1)C(=O)OCc1cc(=O)oc2cc(O)ccc12 (centres undefined)	2	2	1	?	-12	435*	498*	529*
CC[C@@]1(c2cccc(Cl)c2)C(=O)N(C(=O)OC(C)C)N1C(=O)OC(C)C	/	/	1	/	/	1	/	/
O=C(CSc1nnc(-c2cccnc2)o1)Nc1cccc(Cl)c1	1	1	0	-8	-2	0	/	/
O=C(NCc1cccs1)C1C2C=CC3(CN(Cc4ccccc4)C(=O)C13)O2 (centres undefined)	/	/	-9	/	/	-1	/	/
COc1ccc(/C=C2\CC3(OC(=O)c4cccc(F)c4)CCCN2C3)cc1 (centres undefined)	/	/	7	/	/	0	/	/
CN(CCOC(=O)CCCc1ccccc1)C1CN(Cc2cn(Cc3ccccc3F)nn2)S(=O)(=O)C1 (centres undefined)	/	/	-4	/	/	1	/	/
CCc1c(-c2ccccc2)nc2nc(C)c(C)nn12	2	0	0	6	3	15*	-4	0
CCCCC1C2C(=O)N(c3ccc(C)cc3)C(=O)C2ON1c1ccccc1 (centres undefined)	3	-3	-3	-7	1	15*	36*	34*
O=C(CSc1nc(-c2ccccc2)cc(C(F)(F)F)n1)NCc1cccs1	-1	3	3	-7	-2	0	/	/
O=c1nc2ccc(Cl)cn2c2ccc(S(=O)(=O)N3CCCCC3)cc12	0	2	-2	i	1	-9	/	/
C=CCNc1oc(/C=C/c2ccccc2)nc1C#N	6	3	-3	0	-5	46*	66*	68*
O=C(OCC(=O)N1CCN(C(=O)COC(=O)c2ccccc2NCCO)CC1)c1ccccc1NCCO	/	2	-13	/	/	57*	-30	-31
CN(C(=O)NC(=O)C1=C(N2CCOCC2)/C(=C/c2ccccc2)CC1)S(C)(=O)=O	1	-1	-2	7	1	146*	342*	332*
COc1ccc(-c2ncccc2OC(=O)C23CC4CC(CC(C4)C2)C3)cc1OC	4	1	5	-15	0	18*	12	8.2*
CCc1ccc(CCNC(=O)OCCCN2CCC3(CCC(C)CC3)C2=O)cc1 (centres undefined)	/	/	7	/	/	0	/	/
CCN(CC)S(=O)(=O)c1ccc(C(=O)Nc2nnc(CSC)o2)cc1	0	1	1	1	8	0	/	/
Cc1ccc(S(=O)(=O)NC[C@H]2CN(S(=O)(=O)c3ccc(C)cc3)[C@@H](Cc3ccccc3)CO2)cc1	/	/	8	/	/	/	/	/
CCC(=O)c1ccc(N2CCN(C(=O)c3ccc(F)cc3)CC2)c(F)c1	2	0	-3	3	-2	0	/	/
COCCCn1c(C(=O)NCCN2CCOCC2)cc2c(=O)n3cccc(C)c3nc21	1	-1	-5	4	-1	15*	38*	28*	EDANS interf=>70
COc1ccccc1NS(=O)(=O)c1cccc(C(=O)N/N=C/c2ccc(NC(C)=O)cc2)c1	-2	0	-7	6	4	235*	-8	-4
O=C(CSc1nnc(-c2ccccc2)n1-c1ccc(Cl)cc1)Nc1cccc2ccccc12	/	/	-2	/	/	0	/	/
COc1ccc(-c2cn3cccnc3n2)cc1Br	0	1	0	1	-2	32*	79*	75*
CO/N=C(/C(=O)N[C@H]1C(=O)N2C(C(=O)OC(C)OC(C)=O)=C(COC(N)=O)CSC12)c1ccco1 (some centres undefined)	/	/	-5	/	/	/	/	/
O=C(c1ccccc1)N1N=C(c2ccccc2)CC1c1ccccc1 (centres undefined)	4	0	3	2	2	0	/	/
SMILES	PP5 inh	PG9 Ab binder	NR1D1 modulator	GASC-1 inh	PP1 inh	proKLK7 act	proKLK7 act conf	EDANS-DABCYL int	others
CN(C(=O)c1cccnc1)c1nnc(-c2cccnc2)s1	-2	-2	0	17	-2	1	/	/
O=c1oc2c(CN3CCOCC3)c(O)c(Cl)cc2c2c1CCCC2	-1	2	1	-3	-1	53*	66*	67*
O=S1(=O)CCN2C=C(Cl)C=C(Cl)C2=N1	-2	1	7	5	-2	25*	33*	29*
CCOC(=O)COc1ccc2c(c1)C(=O)CC1(CCN(C(C)=O)CC1)O2	1	-1	-1	-3	-3	22*	26*	43*
COC(=O)[C@@]12CCCCC3=C1N(CCC3)C(=O)[C@H]2CC(=O)NCc1ccc(OC)c(OC)c1	/	/	5	/	/	0	/	/
Cc1ccc(N2C(=O)c3ccccc3NC2c2ccccc2O)cc1 (centres undefined)	-1	0	1	-1	0	-11	/	/
COCC(C)OC(=O)c1c(N)n(CC(C)C)c2nc3ccccc3nc12 (centres undefined)	5	-2	-1	-1	-5	59*	-33	-30
O=C(Oc1ccc2ccc(=O)oc2c1)c1ccccc1	0	-2	-5	17	0	242*	589*	593*
Cc1ccc(C(=O)COc2ccc3ccc(=O)oc3c2)cc1	-2	0	2	-4	-4	0	/	/
CCCCNC(=O)CSc1nc2c(sc(=S)n2-c2cc(Cl)ccc2OC)c(=O)[nH]1	1	-2	-3	-7	4	0	/	/
CCc1noc(C)c1C(=O)N1CCN(CC(=O)OC)CC1	/	/	7	/	/	0	/	/
Cc1cc(=O)oc2cc(OCC(=O)N3CCN(C(=O)c4ccco4)CC3)ccc12	-2	-1	-3	4	2	-1	/	/
COc1cc2c(cc1OC)C(=O)CCS2	0	1	-3	-5	-2	14*	16*	22*
Cc1cccn2c(=O)c3cc(C(=O)NCCCN4CCCC4=O)n(C)c3nc12	-1	0	-3	12	-2	14*	7	15*
